“And” between values parts separate entries of the source, which are not always exact repeats. Equal values may be shown once. Hit rate of the full screen: of about 150,000 compounds, about 540 (0.36%) showed an effect of 50% or more. The sample as a whole holds a higher share of strong results than the screen did.
System: Plasmodium falciparum
Test: Primary screen in NF54 nanoGlo assay, in single point, at 2uM, 72h; a lower Z score goes with more inhibition
Assay type: functional, Erythrocyte
Settings: timepoint 72 hour

Row | SMILES | % Inhibition [%] | Z score | Z score (2 µM)
1 | CCn1cc(NC(=O)c2cc(C3CC3)nc3onc(-c4cnn(CC)c4C)c23)c(C)n1 | 8 | -1.2 | –
2 | CC(=O)C(=CNc1ncc(C(F)(F)F)cc1Cl)C(C)=O | -6 | 1.17 | –
3 | Cc1nnc(CN2CCC[C@H](c3nc(C(C)C)cs3)C2)s1 | -8 | 1.01 | –
4 | CCn1cnnc1NC(=O)c1cc(C)sn1 | 1 | -0.12 | –
5 | Cc1ccsc1-c1nccn1CCNC(=O)c1ccc(F)cc1 | -3 | 0.58 | –
6 | CN1CCN(S(=O)(=O)N[C@@H](CO)c2ccc(F)cc2)CC1 | -12 | 2.47 | –
7 | N[C@H]1CCOc2ccc(Br)cc2C1=O | -8 | 1.05 | –
8 | O=C(Nc1nc2cccc(Cl)c2o1)c1cccc(F)c1 | 89 | -8.47 | –
9 | N#Cc1nccnc1N[C@H]1CCCN(CC(F)(F)F)C1 | -11 | 1.83 | –
10 | COc1ccc(CC(=O)N2CC3(C[C@H](N4CCN(C)CC4)CO3)C2)cc1 | -7 | 1.04 | –
11 | O=C(OCC(F)(F)F)N1CCOCC1 | 1 | -0.08 | –
12 | Cc1csc(CNC(=O)NCc2nnc3n2CCOCC3)c1 | -2 | 0.17 | –
13 | c1ccc(-c2nc(CN3CCCCCCC3)cs2)cc1 | -10 | 1.49 | –
14 | O=C(Nc1nncs1)c1cccc(C(=O)Nc2nncs2)n1 | 77 | -14.68 | –
15 | Oc1ccccc1CNc1cccc2c[nH]nc12 | -4 | 0.68 | –
16 | Cc1ncsc1CCN(C)CCn1cc[nH]c1=O | -15 | 3.22 | –
17 | C[C@@H](C1CC1)N(C1CC1)S(=O)(=O)c1cccc2c1N=S=N2 | 38 | -0.53 | –
18 | CCn1ccc(C(=O)N2CC(N(Cc3cccnc3)S(C)(=O)=O)C2)n1 | -4 | 0.78 | –
19 | CC[C@@H](C(=O)Nc1cc(C)nn1-c1nc2c(c(=O)[nH]1)CCC2)c1ccccc1 | 17 | -3.37 | –
20 | CCCCn1c(NC(=O)c2ccccc2)c(S(=O)(=O)c2ccc(C)cc2)c2nc3ccccc3nc21 | 0 | -0.03 | –
21 | CCN(CC)c1ncc(CN2CC[C@H](NS(C)(=O)=O)C2)s1 | -14 | 1.85 | –
22 | c1ccc(-c2nnc(-c3cccnc3NCc3cccs3)o2)cc1 | -5 | 0.8 | –
23 | CCC1=C(c2ccc(C)cc2)S(=O)(=O)N=C1N1CCC(C(=O)NCCCc2ccccc2)CC1 | -9 | 1.6 | –
24 | COc1ccc(Cl)cc1-c1cc(C(=O)N2CCOCC2)ccn1 | 3 | -0.54 | –
25 | COC(=O)C1(NC(=O)OC(C)(C)C)CC(CN2CCN(C)CC2)C1 (stereo not given) | 10 | -2.05 | –
26 | Cc1ccc(CN(C(=O)c2ccccc2C)c2cccc(CC(=O)NCCN3CCCC3)c2)cc1 | -9 | 1.17 | –
27 | Cc1nn(-c2ccc(Br)cc2)c(NC(=O)N(C)[C@@H](C)c2ccccc2F)c1C | 2 | -0.23 | –

Row | SMILES | % Inhibition [%] | Z score | Z score (2 µM)
28 | NC(=NCc1csc2ccccc12)N1CCN(c2nccs2)CC1 | 5 | -0.56 | –
29 | CC(C)(C)OC(=O)N1CCC2(CC1)NN=C1C=C(N3CCN(c4ccccc4F)CC3)N=CN12 | 50 | 1.26 | –
30 | CCCCN(C)c1cc([C@H]2C[C@@H](N)C2)nc(N)n1 | -3 | 0.38 | –
31 | O=C(NC1(c2ncon2)CCOCC1)c1cc2ccccn2c1 | -4 | 0.42 | –
32 | CCc1cc(=O)[nH]c(-n2nc(C3CC3)cc2NC(=O)C2CCCCC2)n1 | 86 | -14.68 | –
33 | CC1([C@@](O)(C#CC[N+]2(C)CCCCC2)c2ccccc2)CCCC1 | 60 | -9.64 | –
34 | Cc1nnc(-c2ccc3ccn(CC(=O)Nc4ccc(F)c(Cl)c4)c3c2)o1 | 85 | -10.55 | –
35 | Cc1cccc(C(=O)ON2C(=O)CCC2=O)c1 | 39 | 1.28 | –
36 | Cc1nc(-c2ccnc(NCc3cnc(N(C)C)nc3)c2)n[nH]1 | 5 | -0.63 | –
37 | CCN1CCN(C(=O)c2cnc(-c3ccc(F)cc3)nc2N(C)C)CC1 | 3 | -0.5 | –
38 | CCN1CCN(c2c(CN(C(=O)Nc3cccc(F)c3)C(C)C)c(C)nn2-c2cccc(F)c2)CC1 | 3 | -0.41 | –
39 | O=C1c2ccccc2C(=O)N1Cc1nc(-c2cccnc2)no1 | -9 | 1.34 | –
40 | O=C1CN(Cc2nc(-c3ccccc3)nn2C2CCCCC2)CCN1 | -7 | 1.19 | –
41 | CC1(C)CN(Cc2nnc(C3CC3)o2)CCN1Cc1ccccc1 | -3 | 0.43 | –
42 | Cc1cc(=O)[nH]c(-n2nc(C3CC3)cc2NC(=O)C(c2ccccc2)c2ccccc2)n1 | 86 | -11.5 | –
43 | Cc1c(C(=O)NC[C@H]2CCCOC2)[nH]c2c(Cl)cccc12 | -9 | 1.62 | –
44 | CCN1CCC(N(C)C(=O)Cc2csc(-c3cccnc3)n2)CC1 | 61 | 0.93 | –
45 | Cc1ccc(CC(=O)Nc2cc(C(F)(F)F)n(C)n2)cn1 | -6 | 0.61 | –
46 | COC(=O)c1ccc(C[N+]2(C[C@H]3COC4(CCCCC4)O3)CCCC2)cc1 | -5 | – | 0.44 and 0.65
47 | Cc1oc(-c2cccc(F)c2)[n+]([O-])c1C | 5 | -0.64 | –
48 | COc1ccc(F)cc1S(=O)(=O)N1CCc2noc(N)c2C1 | 72 | -5.81 | –
49 | Cn1nc(-c2nc(-c3cccc(F)c3)no2)c2c1CCN(C(=O)c1cccc(F)c1)C2 | -7 | 0.84 | –
50 | O=C1N[C@@H](c2cccc(OCc3ccccc3)c2)Nc2c1sc(=S)n2-c1ccccc1 | -12 | 1.31 | –
51 | Cc1ccc(Nc2nc(N)nc(CN3CCCCCCC3)n2)cc1 | -5 | 0.66 | –
52 | CC(C)(C)OC(=O)N1CC2CC1CCC2=O (stereo not given) | -3 | 0.51 | –
53 | COc1cccc(C(=O)C[n+]2cc(-c3ccc(Br)cc3)n(C)c2N)c1 | 35 | -0.41 | –
54 | O=C(COC[C@H]1CCCCO1)NC(C1CC1)C1CC1 | -8 | 1.05 | –

Row | SMILES | % Inhibition [%] | Z score | Z score (2 µM)
55 | O=C(ON1C(=O)CCC1=O)c1cccc(F)c1 | 34 | -3.87 | –
56 | Cc1nc(O)cc(CN2CCCCC2)n1 | -11 | 1.95 | –
57 | CCN(C)C1(CNC(=O)c2ccc(-c3cnccn3)cc2)CCCC1 | -14 | 2.04 | –
58 | O=C1CC(C(=O)N2CCCC2c2ccncc2)CN1c1ccccc1 (stereo not given) | -8 | 1.05 | –
59 | CCc1cccc(Nc2nc3ccncc3n(C(C)C)c2=O)c1 | 1 | -0.13 | –
60 | COc1ccc(-c2cnc3n2CCCC3)cc1 | -23 | 2.75 | –
61 | C[C@H]1CCN(C(=O)c2cccc3c2CCCN3)[C@@H](C)C1 | 12 | -1.41 | –
62 | CN(C)CCN(Cc1ccsc1)C(=O)c1cc2cc(F)ccc2[nH]1 | -5 | 0.68 | –
63 | CN(c1cnn(C)c1)S(=O)(=O)c1ccccc1 | -12 | 1.93 | –
64 | C[n+]1ccccc1/C=C/c1c[nH]c2ccccc12 | 91 | -8.06 | –
65 | c1ccc2c[n+](Cc3ccc4ccccc4n3)ccc2c1 | 59 | -7.39 | –
66 | C=C(C)C(=O)Nc1ccc(Cc2ccc(NC(=O)C(=C)C)c(O)c2)cc1O | 0 | -0.04 | –
67 | O=S(=O)(NC1CCc2ccc(Cl)cc21)[C@H]1COC[C@@H]1O (stereo not given in full) | -11 | 1.47 | –
68 | c1csc([C@@H]2CN(c3ncnc4sccc34)CCO2)n1 | 5 | -0.74 | –
69 | Cc1nonc1CC(=O)NCCCn1ccnn1 | -4 | 0.49 | –
70 | O=C(Nc1cnccc1CO)c1csc(C2CCCCC2)c1 | 0 | 0.04 | –
71 | C=CCOC1CCN(C(=O)CCN2CCOC2=O)CC1 | -4 | 0.57 | –
72 | CCCN(CCC)C[C@H](O)COc1c(Cl)cccc1Cl | -6 | 0.67 | –
73 | O=C(Nc1ccccc1C(=O)N1CCCCC1)[C@H]1CCCN(S(=O)(=O)c2cccs2)C1 | 3 | -0.58 | –
74 | Cc1ccc(CN2C[C@@H](CO)[C@H](NC(=O)C3CCC3)C2)o1 | -6 | 0.86 | –
75 | C#CCOCC(O)CN(Cc1c(-c2ccccc2)noc1N1CCC(C)CC1)CC1CCCO1 (stereo not given) | 59 | 1.43 | –
76 | CCc1c(C)nn2c(c1C)c(-c1ccccc1)[n+]1c(C)c(CC)c(C)nc21 | 53 | -10.21 | –
77 | COCC(=O)N[C@H]1CO[C@H]2[C@@H]1OC[C@@H]2Nc1nccc(-c2ccc(OC)cc2)n1 | -5 | 0.87 | –
78 | Cc1ccc[n+](CC2OCc3ccccc3CO2)c1 | 5 | -0.68 | –
79 | Cc1cc2ncc(-c3nc([C@H]4CCOC(C)(C)C4)no3)c(C)n2n1 | -5 | 0.67 | –
80 | NC(=O)[C@@H]1CCCCN1C(=O)c1ccnc(-n2cccn2)c1 | 12 | -1.33 | –

Reference: ChEMBL document CHEMBL4888484, “Replenishing the malaria drug discovery pipeline: Screening and hit evaluation of the MMV Hit Generation Library 1 (HGL1) against asexual blood stage Plasmodium falciparum ,using a nano luciferase reporter read-out” (2022)
